Laboratory results as given in PubChem BioAssay (EPA / NIEHS).
Active and inactive are the calls of the source. The calls were made as follows: active = hit-call score of the fitted dose curve at least 0.9, where 1 is the maximum; inactive = score below 0.9.

Assays:
[1] = read-out: Fatty acid synthase (Homo sapiens) (UniProt P49327); experiment: LTEA_HepaRG_FASN: Life Technologies and Expression Analysis (LTEA) Assay for Fatty Acid Synthase (FASN) using HepaRG (AID 2283448); conditions: mRNA level, 48 h; actives raise or lower the signal
Outline: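 FASN expression changes, up or down relative to 0.5% DMSO, were measured by qRT-PCR in human HepaRG cells after 48 h treatment with chemicals at eight concentrations (half-log steps from 100 uM).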

[2] = read-out: Cyclin D2 (CCND2), CCND2 (gene 894); experiment: LTEA_HepaRG_CCND2: Life Technologies and Expression Analysis (LTEA) Assay for Cyclin D2 (CCND2) using HepaRG (AID 2283449); conditions: mRNA level, 48 h; actives raise or lower the signal;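 also: CCND2 transcript measured by TaqMan qRT-PCR and normalised to three housekeeping genes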
Outline: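 Differentiated human HepaRG cells were exposed for 48 h in serum-free induction medium to eight half-log concentrations topping at 100 uM (0.5% DMSO vehicle). CCND2 mRNA was quantified by TaqMan qRT-PCR, normalised to ACTB, GAPDH and POLR2A, and fitted bidirectionally against DMSO.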

[3] = read-out: Cyclin Dependent Kinase Inhibitor 1A (CDKN1A), CDKN1A (gene 1026); experiment: LTEA_HepaRG_CDKN1A: Life Technologies and Expression Analysis (LTEA) Assay for Cyclin Dependent Kinase Inhibitor 1A (CDKN1A) using HepaRG (AID 2283450); conditions: mRNA level, 48 h; actives raise or lower the signal
Outline: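 HepaRG, 48 h dosing, 8-pt half-log series from 100 uM top, 0.5% DMSO vehicle, duplicates. Readout: TaqMan qRT-PCR of CDKN1A transcript, housekeeping-normalized (ACTB, GAPDH, POLR2A). Up/down curve fit relative to DMSO.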

[4] = read-out: Cyclin D1 (CCND1), CCND1 (gene 595); experiment: LTEA_HepaRG_CCND1: Life Technologies and Expression Analysis (LTEA) Assay for Cyclin D1 (CCND1) using HepaRG (AID 2283451); conditions: mRNA level, 48 h; actives raise or lower the signal
Outline: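 qRT-PCR (Fluidigm 96.96 array) read-out of transcript level, housekeeping-normalized (ACTB/GAPDH/POLR2A). HepaRG cells, 48 h chemical exposure, 8-point half-log series from 100 uM, 0.5% DMSO vehicle; gain or loss relative to DMSO baseline.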

[5] = read-out: catalase (CAT), CAT (gene 847); experiment: LTEA_HepaRG_CAT: Life Technologies and Expression Analysis (LTEA) Assay for catalase (CAT) using HepaRG (AID 2283452); conditions: mRNA level, 48 h; actives raise or lower the signal
Outline: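 Differentiated HepaRG cells in serum-free induction medium were dosed 48 h in duplicate, eight half-log concentrations from 100 uM in 0.5% DMSO. Transcript measured by TaqMan qRT-PCR, normalised to ACTB/GAPDH/POLR2A, fitted bidirectionally against DMSO.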

[6] = read-out: flavin-containing dimethylaniline monooxygenases 3 (FMO3), FMO3 (gene 2328); experiment: LTEA_HepaRG_FMO3: Life Technologies and Expression Analysis (LTEA) Assay for flavin-containing dimethylaniline monooxygenases 3 (FMO3) using HepaRG (AID 2283453); conditions: mRNA level, 48 h; actives raise or lower the signal
Outline: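 Differentiated HepaRG cells in serum-free induction medium, exposed 48 h in duplicate to 8 half-log concentrations up to 100 uM in 0.5% DMSO. FMO3 mRNA by qRT-PCR, normalized to ACTB, GAPDH, POLR2A; bidirectional fit vs DMSO.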

[7] = read-out: Cytochrome P450 (CYP1A1), CYP1A1 (gene 1543); experiment: LTEA_HepaRG_CYP1A1: Life Technologies and Expression Analysis (LTEA) Assay for Cytochrome P450 (CYP1A1) using HepaRG (AID 2283454); conditions: mRNA level, 48 h; actives raise or lower the signal
Outline: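 qRT-PCR read-out: CYP1A1 transcript normalized to three housekeeping genes, fitted bidirectionally against 0.5% DMSO vehicle baseline. Human HepaRG cells, 48 h chemical exposure, 8-point half-log series topping at 100 uM.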

[8] = read-out: CFLAR gene, CFLAR (gene 8837); experiment: LTEA_HepaRG_CFLAR: Life Technologies and Expression Analysis (LTEA) Assay for CFLAR gene using HepaRG (AID 2283455); conditions: mRNA level, 48 h; actives raise or lower the signal
Outline: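 HepaRG cells were plated for 48 h, switched to serum-free induction medium, then exposed in duplicate for 48 h to 8 concentrations (top 100 uM, half-log steps, 0.5% DMSO). CFLAR mRNA was measured by qRT-PCR, normalized to ACTB, GAPDH and POLR2A.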

[9] = read-out: Forkhead box O1 (FOXO1), FOXO1 (gene 2308); experiment: LTEA_HepaRG_FOXO1: Life Technologies and Expression Analysis (LTEA) Assay for Forkhead box O1 (FOXO1) using HepaRG (AID 2283456); conditions: mRNA level, 48 h; actives raise or lower the signal
Outline: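 Differentiated human HepaRG cells in serum-free induction medium were exposed in duplicate for 48 h to eight half-log concentrations (top 100 uM, 0.5% DMSO). FOXO1 mRNA was measured by TaqMan qRT-PCR, normalised to ACTB, GAPDH and POLR2A, and fitted bidirectionally against DMSO.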

[10] = read-out: growth arrest and DNA damage 45 (GADD45A), GADD45A (gene 1647); experiment: LTEA_HepaRG_GADD45A: Life Technologies and Expression Analysis (LTEA) Assay for growth arrest and DNA damage 45 (GADD45A) using HepaRG (AID 2283458); conditions: mRNA level, 48 h; actives raise or lower the signal
Outline: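 Cells plated and cultured 48 h, switched to serum-free induction medium, then dosed for 48 h (100 uM top, half-log dilutions, 0.5% DMSO). RNA was isolated and transcript measured by Fluidigm qRT-PCR.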

[11] = CEETOX_H295R_CORTIC: CeeTox H295R High-throughput Steroidogenesis Assay for Corticosterone (CORTIC) (AID 2283437); conditions: actives raise or lower the signal;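 also: corticosterone secreted into medium quantified by mass spectrometry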
Outline: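 H295R cells were prestimulated 48 h with 10 uM forskolin, then exposed 48 h to test chemical in 0.1% DMSO. Medium corticosterone was MTBE-extracted and quantified by HPLC-MS/MS; bidirectional fit versus DMSO baseline.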

[12] = CEETOX_H295R_CORTISOL: CeeTox H295R High-throughput Steroidogenesis Assay for Cortisol (AID 2283438); conditions: actives raise or lower the signal;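 also: cortisol secreted into medium quantified by LC-MS/MS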
Outline: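 Forskolin 10 uM 48 h prestim → test cmpd in DMSO (0.1% final) 48 h → medium MTBE-extracted → LC-MS/MS cortisol vs 7-pt std curve. Gain/loss of signal fitted vs DMSO. MTT viability in same wells.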

[13] = CEETOX_H295R_DOC: CeeTox H295R High-throughput Steroidogenesis Assay for DOC (AID 2283439); conditions: actives raise or lower the signal
Outline: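 Readout: 11-deoxycorticosterone in culture medium by reverse-phase C18 HPLC with ESI+ tandem MS after MTBE extraction. Cells: H295R, forskolin-primed (10 uM, 48 h), chemical-treated 48 h; DMSO 0.1% final. Activity fitted bidirectionally versus DMSO.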

[14] = CEETOX_H295R_11DCORT: CeeTox H295R High-throughput Steroidogenesis Assay for 11-Deoxycortisol (11DCORT) (AID 2283432); conditions: actives raise or lower the signal
Outline: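 H295R cells; 10 uM forskolin prestim 48 h; compound in 0.1% DMSO 48 h; media extracted with MTBE; 11-deoxycortisol by LC-MS/MS, 7-point standard curve; gain/loss vs DMSO baseline; viability by MTT in same wells.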

[15] = CEETOX_H295R_OHPREG: CeeTox H295R High-throughput Steroidogenesis Assay for OH-Pregnenolone (OHPREG) (AID 2283434); conditions: actives raise or lower the signal
Outline: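 Human adrenal H295R cells were prestimulated 48 h with 10 uM forskolin, then exposed 48 h to chemical in 0.1% DMSO. Medium 17alpha-hydroxypregnenolone was quantified by HPLC-MS/MS after MTBE extraction; bidirectional fitting versus DMSO baseline.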

[16] = CEETOX_H295R_OHPROG: CeeTox H295R High-throughput Steroidogenesis Assay for OH-Progesterone (OHPROG) (AID 2283435); conditions: actives raise or lower the signal;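 as to AC50: 17alpha-hydroxyprogesterone secreted into medium measured by HPLC-MS/MS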
Outline: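 H295R, 10 uM forskolin prestim 48 h; cmpd in 0.1% DMSO 48 h; medium MTBE-extracted, HPLC-MS/MS for OH-progesterone; 7-pt std curve; bidirectional fit vs DMSO; MTT viability, chemicals diluted until viability >/=70%.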

[17] = CEETOX_H295R_ANDR: CeeTox H295R High-throughput Steroidogenesis Assay for Androstenedione (ANDR) (AID 2283436); conditions: actives raise or lower the signal
Outline: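 H295R human adrenal cells (passages ≤10) were exposed to test chemicals for 48 h; androstenedione in medium was MTBE-extracted and quantified by HPLC-MS/MS against a 7-point standard curve. Bidirectional fitting used DMSO as baseline.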

[18] = CEETOX_H295R_ESTRADIOL: CeeTox H295R High-throughput Steroidogenesis Assay for Estradiol (AID 2283440); conditions: actives raise or lower the signal;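 also: estradiol secreted into medium quantified by LC-MS/MS after dansyl derivatisation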
Outline: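 H295R, 48 h forskolin (10 uM) prestim → 48 h compound, 0.1% DMSO final. Estradiol in medium: MTBE extraction, dansyl chloride derivatization, LC-MS/MS. Fit bidirectional vs DMSO baseline; MTT viability in same wells.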

[19] = CEETOX_H295R_ESTRONE: CeeTox H295R High-throughput Steroidogenesis Assay for Estrone (AID 2283441); conditions: actives raise or lower the signal;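 also: estrone secreted into medium measured by LC-MS/MS after dansyl derivatization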
Outline: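 H295R cells prestimulated 48 h with 10 uM forskolin, then exposed 48 h to chemicals in 0.1% DMSO final; estrone in medium extracted with MTBE, dansyl-derivatized, quantified by HPLC-MS/MS; bidirectional fitting versus DMSO, viability by MTT.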

[20] = CEETOX_H295R_TESTO: CeeTox H295R High-throughput Steroidogenesis Assay for Testosterone (TESTO) (AID 2283457); conditions: actives raise or lower the signal;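 as to AC50: cells exposed to chemicals for 48 h before medium collection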
Outline: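 Readout: testosterone quantified by HPLC-MS/MS (C18, ESI positive) after MTBE liquid-liquid extraction of culture medium. Cells were H295R, 48 h chemical exposure per OECD 456 with modifications. Gain or loss of signal fitted relative to DMSO.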

Measured: AC50

Sequence of Fatty acid synthase (Homo sapiens) (P49327 whole entry, looked up): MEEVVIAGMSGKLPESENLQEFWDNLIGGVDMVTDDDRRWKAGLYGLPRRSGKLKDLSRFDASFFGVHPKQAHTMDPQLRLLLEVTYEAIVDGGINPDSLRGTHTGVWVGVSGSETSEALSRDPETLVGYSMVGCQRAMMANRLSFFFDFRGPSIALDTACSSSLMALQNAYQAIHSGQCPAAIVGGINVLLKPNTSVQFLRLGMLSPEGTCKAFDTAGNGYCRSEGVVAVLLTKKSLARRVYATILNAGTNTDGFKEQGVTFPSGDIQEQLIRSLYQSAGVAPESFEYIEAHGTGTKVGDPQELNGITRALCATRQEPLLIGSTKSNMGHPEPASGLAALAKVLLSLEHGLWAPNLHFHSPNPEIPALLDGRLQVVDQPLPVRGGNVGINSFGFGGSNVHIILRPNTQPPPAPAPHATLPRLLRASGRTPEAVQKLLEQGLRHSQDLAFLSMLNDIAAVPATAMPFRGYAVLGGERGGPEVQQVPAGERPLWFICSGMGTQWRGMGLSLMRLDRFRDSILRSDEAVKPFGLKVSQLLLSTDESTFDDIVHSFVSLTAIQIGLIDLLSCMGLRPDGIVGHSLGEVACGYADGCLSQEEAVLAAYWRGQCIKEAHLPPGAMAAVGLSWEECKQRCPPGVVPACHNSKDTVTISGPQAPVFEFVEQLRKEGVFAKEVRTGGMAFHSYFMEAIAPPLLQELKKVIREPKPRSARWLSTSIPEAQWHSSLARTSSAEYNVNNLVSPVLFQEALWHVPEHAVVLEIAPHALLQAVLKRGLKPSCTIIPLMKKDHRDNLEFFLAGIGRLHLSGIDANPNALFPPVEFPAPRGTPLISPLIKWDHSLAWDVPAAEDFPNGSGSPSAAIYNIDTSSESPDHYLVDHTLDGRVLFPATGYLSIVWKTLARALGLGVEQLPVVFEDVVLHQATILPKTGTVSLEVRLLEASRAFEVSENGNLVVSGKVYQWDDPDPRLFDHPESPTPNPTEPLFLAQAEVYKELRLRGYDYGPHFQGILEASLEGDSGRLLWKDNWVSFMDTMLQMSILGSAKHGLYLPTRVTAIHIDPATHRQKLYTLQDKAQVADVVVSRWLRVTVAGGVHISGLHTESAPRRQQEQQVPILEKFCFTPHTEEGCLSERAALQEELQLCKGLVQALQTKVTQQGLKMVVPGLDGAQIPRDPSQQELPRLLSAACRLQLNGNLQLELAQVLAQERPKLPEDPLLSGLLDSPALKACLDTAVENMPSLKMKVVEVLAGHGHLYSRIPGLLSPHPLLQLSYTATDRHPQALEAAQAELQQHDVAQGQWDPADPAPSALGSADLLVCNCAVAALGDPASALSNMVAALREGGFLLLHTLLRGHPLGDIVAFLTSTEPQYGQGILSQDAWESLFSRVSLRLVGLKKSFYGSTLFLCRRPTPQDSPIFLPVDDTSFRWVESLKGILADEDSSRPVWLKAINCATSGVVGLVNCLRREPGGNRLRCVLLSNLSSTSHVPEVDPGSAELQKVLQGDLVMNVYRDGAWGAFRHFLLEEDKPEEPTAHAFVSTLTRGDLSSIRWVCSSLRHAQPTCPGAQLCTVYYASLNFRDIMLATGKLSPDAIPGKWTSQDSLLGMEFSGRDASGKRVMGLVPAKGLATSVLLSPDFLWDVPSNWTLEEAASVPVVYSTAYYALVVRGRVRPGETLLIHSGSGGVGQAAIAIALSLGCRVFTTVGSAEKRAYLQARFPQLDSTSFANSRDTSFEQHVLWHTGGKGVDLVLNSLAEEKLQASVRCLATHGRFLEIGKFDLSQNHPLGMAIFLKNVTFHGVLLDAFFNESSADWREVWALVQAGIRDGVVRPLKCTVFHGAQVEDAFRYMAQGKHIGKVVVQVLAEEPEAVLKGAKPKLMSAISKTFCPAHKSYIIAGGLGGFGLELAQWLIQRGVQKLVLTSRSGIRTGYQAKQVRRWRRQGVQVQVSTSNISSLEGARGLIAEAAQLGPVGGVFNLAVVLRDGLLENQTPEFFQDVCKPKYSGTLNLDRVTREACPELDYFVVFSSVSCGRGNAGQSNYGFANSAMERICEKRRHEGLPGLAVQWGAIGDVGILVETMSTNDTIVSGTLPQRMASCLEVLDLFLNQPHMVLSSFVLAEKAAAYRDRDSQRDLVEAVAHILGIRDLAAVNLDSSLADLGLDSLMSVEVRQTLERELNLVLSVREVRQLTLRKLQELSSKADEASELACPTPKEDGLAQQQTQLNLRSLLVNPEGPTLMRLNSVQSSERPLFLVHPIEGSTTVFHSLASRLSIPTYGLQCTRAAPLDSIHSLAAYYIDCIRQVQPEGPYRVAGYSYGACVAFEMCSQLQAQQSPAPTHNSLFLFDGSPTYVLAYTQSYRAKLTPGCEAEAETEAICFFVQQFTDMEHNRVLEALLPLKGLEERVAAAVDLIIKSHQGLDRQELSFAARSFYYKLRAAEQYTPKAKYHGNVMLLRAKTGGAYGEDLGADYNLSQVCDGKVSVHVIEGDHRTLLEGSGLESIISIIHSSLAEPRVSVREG

OCC(CO)(CBr)CBr
inactive: [1] | [2] | [3] | [4] | [5] | [6] | [7] | [8] | [9] | [10]

O=C1NS(=O)(=O)c2ccccc21
active: [7] 73.2 µM
inactive: [1] | [3] | [4] | [5] | [6] | [8] | [9] | [10]

O=C(CCCN1CCC(O)(c2ccc(Cl)cc2)CC1)c1ccc(F)cc1
inactive: [11] | [12] | [13] | [4] | [8]
active: [1] 9.92 µM | [3] 79.9 µM | [5] 68.4 µM | [6] 73.7 µM | [7] 12.4 µM | [9] 81.2 µM | [10] 75 µM

COc1cc([N+](=O)[O-])ccc1N
inactive: [14] | [15] | [17] | [11] | [12] | [18] | [19] | [20]
active: [16] 15.1 µM | [13] 23.8 µM

Cc1cccc2c1ccc1ccccc12
inactive: [14] | [15] | [16] | [17] | [11] | [12] | [13] | [18] | [19] | [20]

CC(=O)Nc1ccc(O)cc1
inactive: [1] | [2] | [3] | [4] | [5] | [6] | [8] | [9] | [10]
active: [7] 50 µM

Oc1cc2ccccc2cc1O
inactive: [14] | [15] | [16] | [17] | [11] | [12] | [13] | [18] | [19] | [20]

CCCCCc1ccc(O)cc1
active: [17] 50 µM | [11] 21.9 µM | [20] 50 µM
inactive: [14] | [15] | [16] | [12] | [13] | [18] | [19]

CCCCC(CC)C(=O)O (configuration not stated)
active: [7] 50 µM
inactive: [1] | [3] | [4] | [5] | [8] | [10]

CCC(C)c1ccccc1O (configuration not stated)
active: [7] 50 µM
inactive: [1] | [2] | [3] | [4] | [5] | [6] | [8] | [9] | [10]

CCCCC=O
inactive: [1] | [2] | [3] | [4] | [5] | [6] | [7] | [8] | [9] | [10]

CS(=O)(=O)c1ccc([C@@H](CC2CCCC2)C(=O)Nc2cnccn2)cc1Cl
inactive: [4] | [8] | [9]
active: [1] 50 µM | [3] 50 µM | [5] 83.3 µM | [6] 78.6 µM | [10] 9.92 µM

CN(C)CCOC(c1ccccc1)c1ccccc1
active: [1] 50 µM
inactive: [3] | [4] | [5] | [6] | [8] | [9] | [10]

c1cc[nH]c1
inactive: [14] | [15] | [16] | [17] | [11] | [12] | [13] | [20]
